Source: PubChem
RGS8-Gao = RGS8-Galphao binding modulators, primary screen, biochemical, multiplexed bead flow cytometry | Guanine nucleotide-binding protein G(o) subunit alpha (Homo sapiens), P09471 | response (percent of control binding), % at 10 µM | actives lie on both sides | AID 1423, 2008 | 220,000 tested, 0.34% active; in the data active = response below about 60% or above about 140%; inactive = in between;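 also: Galphao activated as the GDP aluminium fluoride complex binding bead-coupled RGS8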
Target sequence (P09471 whole entry, looked up): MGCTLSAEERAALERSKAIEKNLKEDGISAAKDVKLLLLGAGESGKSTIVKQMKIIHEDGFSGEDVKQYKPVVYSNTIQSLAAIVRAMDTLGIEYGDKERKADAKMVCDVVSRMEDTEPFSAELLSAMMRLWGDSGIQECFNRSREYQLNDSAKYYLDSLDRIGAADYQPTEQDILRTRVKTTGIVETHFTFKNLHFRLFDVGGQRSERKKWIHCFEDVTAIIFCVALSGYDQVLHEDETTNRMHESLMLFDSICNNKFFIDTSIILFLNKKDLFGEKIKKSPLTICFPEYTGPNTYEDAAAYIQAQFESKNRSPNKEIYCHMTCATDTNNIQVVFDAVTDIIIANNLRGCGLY
RGS7-Gao = RGS7-Galphao binding modulators, primary screen, biochemical, multiplexed bead flow cytometry. Guanine nucleotide-binding protein G(o) subunit alpha (Homo sapiens), P09471. actives lie on both sides. binding response (% of control), % at 10 µM. 220,000 tested, 0.35% active; in the data active = binding response below about 49% or above about 150%; inconclusive = no clear call, values can overlap the other calls; inactive = in between;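 also: fluorescent Galphao held in activated GDP-AlF4 state binding bead-coupled RGS7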
RGS4-Gao reg = modulators of RGS4 binding to Galphao, primary screen, biochemical, multiplexed bead flow cytometry; Guanine nucleotide-binding protein G(o) subunit alpha (Homo sapiens), P09471; actives lie on both sides; binding response (% of control), % at 10 µM; 220,000 tested, 0.33% active; AID 1415, 2008; in the data active = binding response below about 49% or above about 150%; inactive = in between;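 also: fluorescent Galphao activated with aluminum fluoride binding bead-coupled RGS4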
GSH bead fluor = compound fluorescence on glutathione beads, profiling panel, artefact control, biophysical, 488/530 nm, flow cytometry. GSH beads flow cytometry, compound fluorescence 488/530 nm; active compounds read high. fluorescence (KMESF) at 10 µM. 190,000 tested, 0.25% active; in the data active = fluorescence above about 89;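 also: glutathione beads carrying GST-tagged Bcl family fusion proteins plus one bare bead set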
Avidin fluor = green autofluorescence of compounds with avidin beads – biophysical, 488/530 nm, flow cytometry, artefact control, profiling panel. fluorescence (KMESF) at 10 µM. compound fluorescence 488/530 nm; active compounds read high. 220,000 tested, 0.38% active; in the data active = fluorescence above about 47
RGS16-Gao = modulators of RGS16 binding to Galphao, primary screen, biochemical, human proteins, multiplexed bead flow cytometry; Regulator of G-protein signaling 16 (Homo sapiens) + Guanine nucleotide-binding protein …; binding response (% of control), % at 10 µM; bead-based flow cytometry RGS16-Galphao binding, fluorescence; actives lie on both sides; 220,000 tested, 0.38% active; AID 1441, 2008; call rule not given here;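 also: Galphao activated by GDP with aluminum fluoride before binding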
Target sequence (O15492 whole entry, looked up): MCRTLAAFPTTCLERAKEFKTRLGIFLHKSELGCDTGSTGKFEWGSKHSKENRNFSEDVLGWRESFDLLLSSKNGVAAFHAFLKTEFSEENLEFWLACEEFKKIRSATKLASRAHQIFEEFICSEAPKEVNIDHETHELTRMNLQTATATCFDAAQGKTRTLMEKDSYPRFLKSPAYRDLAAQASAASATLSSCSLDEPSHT
Target sequence (P09471 whole entry, looked up): as the sequence (P09471 whole entry, looked up) above
A number is an active result; [ ] = remark or other dose. In the library only some 1.2% were active in any assay of this set; here they are far more common.

`COc1ccc(/C=C2\SC(N3CCc4ccccc4C3)=NC2=O)cc1OC` gave RGS8-Gao inactive, RGS7-Gao inactive, RGS4-Gao reg inactive, GSH bead fluor inactive, Avidin fluor inactive and RGS16-Gao inactive.
Screening CN1CC(=O)N(CC(=O)NCc2ccc3c(c2)OCO3)C1=O returned RGS8-Gao inactive, RGS7-Gao inactive, RGS4-Gao reg inactive, GSH bead fluor 283, Avidin fluor inactive and RGS16-Gao inactive.
`COCCNC(=O)C1(C)Oc2ccccc2NC1=O` (stereo unspecified) gave RGS8-Gao inactive, RGS7-Gao inactive, RGS4-Gao reg inactive, GSH bead fluor 260, Avidin fluor inactive and RGS16-Gao inactive.
`S=C(NCc1ccc2[nH]c3c(c2c1)CCCC3)Nc1ccccc1` gave RGS8-Gao inactive, RGS7-Gao inactive, RGS4-Gao reg 49.1, GSH bead fluor inactive, Avidin fluor inactive and RGS16-Gao inactive.
`O=C(O)c1cc2nc3c(c(C(F)(F)F)n2n1)CCc1ccccc1-3` gave RGS8-Gao 19.4, RGS7-Gao 1.4, RGS4-Gao reg -11.5, GSH bead fluor inactive and RGS16-Gao -6.0.
For CCOC(=O)/C=C1\SCC(=O)N1Cc1nnc(-c2ccccc2Br)o1 the results were RGS8-Gao inactive, RGS7-Gao inactive, RGS4-Gao reg inactive, GSH bead fluor inactive, Avidin fluor 50 and RGS16-Gao inactive.
Screening Cc1ccc(S(=O)(=O)N(C)C)cc1NC(=S)Nc1ccc2[nH]c(=O)[nH]c2c1 returned RGS8-Gao inactive, RGS7-Gao inconclusive, RGS4-Gao reg inactive, GSH bead fluor inactive, Avidin fluor inactive and RGS16-Gao inactive.
CC(C)OC(=O)NCCOC(=O)Nc1ccc(Cl)cc1 was read as RGS8-Gao inactive, RGS7-Gao inactive, RGS4-Gao reg inactive, GSH bead fluor inactive, Avidin fluor inactive and RGS16-Gao inactive.
Screening Cc1ccc(CNC(=O)c2cnc(-c3ccccn3)nc2C(F)(F)F)cc1 returned RGS8-Gao inactive, RGS7-Gao inactive, RGS4-Gao reg inactive, GSH bead fluor 276, Avidin fluor inactive and RGS16-Gao inactive.
`CC(C)Sc1nc2c([nH]c3ccccc32)c(=O)n1C` gave RGS8-Gao inactive, RGS7-Gao inactive, RGS4-Gao reg inactive, GSH bead fluor inactive, Avidin fluor 57 and RGS16-Gao inactive.
Screening CC(=O)N1CCC(C(=O)Nc2ccccc2)(N(Cc2ccccc2)C(=O)c2cccnc2)CC1 returned RGS8-Gao inactive, RGS7-Gao inactive, RGS4-Gao reg inactive, GSH bead fluor 267, Avidin fluor inactive and RGS16-Gao inactive.
For N#Cc1ccc(OCC(=O)n2cc(C(=O)c3cc(Cl)cc(Cl)c3O)cn2)cc1 the results were RGS8-Gao inactive, RGS7-Gao inconclusive, RGS4-Gao reg inactive, Avidin fluor inactive and RGS16-Gao inactive.
Screening COC(=O)c1c(NC(=O)C2(C)Cc3ccccc3C(=O)O2)sc2c1CCCC2 (stereo unspecified) returned RGS8-Gao inactive, RGS7-Gao inactive, RGS4-Gao reg inactive, GSH bead fluor inactive, Avidin fluor inactive and RGS16-Gao inactive.
For Cc1cc(C)cc(OCC(=O)Nc2ccccc2N2CCCCC2)c1 the results were RGS8-Gao inactive, RGS7-Gao inactive, RGS4-Gao reg inactive, GSH bead fluor inactive, Avidin fluor 69 and RGS16-Gao inactive.
For c1ccc(CCc2nc3ccccc3[nH]2)cc1 the results were RGS8-Gao inactive, RGS7-Gao inactive, RGS4-Gao reg inactive, GSH bead fluor inactive, Avidin fluor inactive and RGS16-Gao inactive.
COc1cc(OC)cc(C(=O)N[C@H](C(=O)Nc2cccc(S(=O)(=O)N3CCCC3)c2)C(C)C)c1 was read as RGS8-Gao inactive, RGS7-Gao inconclusive, RGS4-Gao reg inactive, Avidin fluor inactive and RGS16-Gao inactive.
O=C1CN(C(=O)c2ccccc2F)c2ccccc2N1 was read as RGS8-Gao inactive, RGS7-Gao inactive, RGS4-Gao reg inactive, GSH bead fluor inactive, Avidin fluor inactive and RGS16-Gao inactive.
Screening N#CC1=C(Nc2ccccc2)SC=C(c2ccc(F)cc2)N=C1N1CCOCC1 returned RGS8-Gao inactive, RGS7-Gao inactive, RGS4-Gao reg inactive, GSH bead fluor inactive, Avidin fluor inactive and RGS16-Gao inactive.
Screening CC(C)CNc1cc(Cl)c(S(=O)(=O)NCC(C)C)cc1C(=O)O returned RGS8-Gao inactive, RGS7-Gao inactive, RGS4-Gao reg inactive, GSH bead fluor inactive, Avidin fluor 85 and RGS16-Gao inactive.
`O=C(COc1ccccc1)Nn1c(-c2ccccc2)nc2ccccc2c1=O` gave RGS8-Gao inactive, RGS7-Gao inactive, RGS4-Gao reg inactive, GSH bead fluor inactive, Avidin fluor inactive and RGS16-Gao inactive.
For O=C1CCCc2ccccc2N1Cc1ccc(Cl)cc1Cl the results were RGS8-Gao inactive, RGS7-Gao inactive, RGS4-Gao reg inactive, GSH bead fluor inactive, Avidin fluor 68 and RGS16-Gao inactive.
Screening O=C(O)/C=C/C(=O)N1CCN(S(=O)(=O)c2cccc(C(F)(F)F)c2)CC1 returned RGS8-Gao inactive, RGS7-Gao inactive, RGS4-Gao reg inactive, GSH bead fluor inactive, Avidin fluor inactive and RGS16-Gao inactive.
`O=C(Nc1cccc(Cl)c1)Nc1nnc(CC2=CCCCC2)s1` gave RGS8-Gao inactive, RGS7-Gao inactive, RGS4-Gao reg inactive, GSH bead fluor inactive, Avidin fluor inactive and RGS16-Gao inactive.
`O=C(CCCCn1c(=O)[nH]c2ccccc2c1=O)NCCc1c[nH]c2ccccc12` gave RGS8-Gao inactive, RGS7-Gao inactive, RGS4-Gao reg inactive, GSH bead fluor inactive, Avidin fluor inactive and RGS16-Gao inactive.
For COC(=O)C(C)N1C(=O)S/C(=C/c2cc(C)n(-c3ccccn3)c2C)C1=O (stereo unspecified) the results were RGS8-Gao inactive, RGS7-Gao inactive, RGS4-Gao reg inactive, GSH bead fluor 267, Avidin fluor inactive and RGS16-Gao inactive.
Screening Cc1cccc(NC(=O)c2sc3nc(-c4ccccc4)cn3c2C)n1 returned RGS8-Gao inactive, RGS7-Gao inactive, RGS4-Gao reg inactive, GSH bead fluor inactive, Avidin fluor inactive and RGS16-Gao inactive.
C=CCN1C(=O)S/C(=C/c2ccsc2)C1=O was read as RGS8-Gao inactive, RGS7-Gao inactive, RGS4-Gao reg inactive, GSH bead fluor 108, Avidin fluor inactive and RGS16-Gao inactive.
O=C(COC(=O)c1ccncc1)NCc1ccccc1 was read as RGS8-Gao inactive, RGS7-Gao inactive, RGS4-Gao reg inactive, GSH bead fluor inactive, Avidin fluor inactive and RGS16-Gao inactive.
For Cc1sc2ncn(CC(=O)NCC3COc4ccccc4O3)c(=O)c2c1S(=O)(=O)N1CCCCC1 (stereo unspecified) the results were RGS8-Gao inactive, RGS7-Gao inactive, RGS4-Gao reg inactive, GSH bead fluor inactive, Avidin fluor inactive and RGS16-Gao inactive.
